Test results reported in PubChem BioAssay AID651965 (National Center for Advancing Translational Sciences (NCATS), 2013).
The campaign covered roughly 340,000 compounds. About 6,400 (1.9%) were called active. Roughly 4% stayed inconclusive and do not appear here. The call rests on the fitted dose curve; in most records, active means well fitted falling curve with a large enough effect; inconclusive means small, poorly fitted or top-dose-only effect; inactive means no such curve, though single readings can be large or run the other way. Many of the other results were omitted from the sample, so actives are more common in it than they were.

What follows are molecules tested against ATP-dependent Clp protease proteolytic subunit (Bacillus subtilis (strain 168)) (UniProt P80244) (assay: qHTS Assay for Activators of ClpP). Conditions: purified B. subtilis ClpP, FRET peptide cleavage, 20 min; series mostly up to 57.5 µM; activity change, negative = active: at the top concentration.
Text: The Clp protease proteolytic subunit (ClpP) is the core unit of the Clp complex belonging to the peptidase family S14 that hydrolyzes protein into small peptides in the presence of ATP and magnesium. It is ubiquitously expressed and is the major protease in bacteria. […] Unlike common antibiotics that simply interfere with the essential enzyme activity, ADEP binding activates the ClpP core in the absence of the regulatory Clp-ATPases leading to uncontrolled proteolysis and eventually cell death. Activators binding to the docking site on ClpP can also block formation of the ClpXP and ClpA/C-P holoenzyme complexes interfering with the normal biological functions of ClpP and thus have the potential to become new anti-microbials.
To identify activators of ClpP, a FRET based quenching reversal assay was developed using a purified B. subtilis ClpP and a decapeptide substrate (FRET-FV). The FRET-FV is tagged with a fluorescent molecule amino benzoic acid (donor) at the N-terminus and a nitrotyrosine quencher (acceptor) at the C-terminus. FRET-FV cleaves upon activation of ClpP with ADEP treatement and reverses the quenching effect of the nitrotyrosine causing an increase in fluorescence emission signal at 430nm. This assay was used to screen the Molecular Libraries Small Molecule Repository (MLSMR).
NIH Molecular Libraries Probe Production Centers Network [MLPCN]
NIH Chemical Genomics Center [NCGC]
Assay Submitter (PI): Michael Maurizi, National Cancer Institute
Two and a half microL/well of purified enzyme solution (final concentrations 10 microg/mL B. subtilis ClpP in 100 mM Tris/HCl pH8, 100 mM KCl, 0.05% low protease BSA, 2.5% glycerol, 0.01% Tween-20 buffer) was dispensed into 1536-well assay plates (Greiner, black solid, medium-binding plates) with Aurora Discovery BioRAPTR Flying Reagent Dispenser (FRD, Beckton-Dickenson). Compound solution (23 nL) was transferred to the assay plate using Kalypsys pin tool equipped with a 1536-pin tool. […] FRET signals at time 0 and after 20 min room temperature incubation were obtained using the PerkinElmer Envision plate reader with 320nm excitation and 430nm emission filters. Delta FRET value (Time 20 - Time 0) was calculated and normalized to the delta FRET value of positive control ADEP (5.8 microM final concentration) and negative control DMSO and no enzyme wells.
Further: the source files actives as falling curves though it sought activators and does not explain the sign; nearly all actives have a fitted effect of over 65% in size.

Sequence of ATP-dependent Clp protease proteolytic subunit (Bacillus subtilis (strain 168)) (P80244 whole entry, looked up): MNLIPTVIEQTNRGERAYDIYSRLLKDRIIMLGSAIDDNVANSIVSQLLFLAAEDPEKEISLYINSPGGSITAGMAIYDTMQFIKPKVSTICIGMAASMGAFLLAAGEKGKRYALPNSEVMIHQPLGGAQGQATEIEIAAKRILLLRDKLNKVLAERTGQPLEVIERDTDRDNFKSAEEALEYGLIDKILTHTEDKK

Activity change, negative = active, inactive:
CCc1nc2c(OCc3ccc(C(F)(F)F)cc3)cccn2c1N(C)C(=O)CC(C)C 1.18%
CC1(C)OC(=O)C2=C(C[C@@H](C3CC3)O[C@H]2CCc2cccc(Cl)c2)O1 2.17%
CC1(C(=O)NCc2ccc3c(c2)OCO3)CCN1C(=O)Cc1cccs1 (centres undefined) -0.503%
Cc1ccc(C)c(C(O)c2ncc(-c3cccc4ccccc34)[nH]2)c1 (centres undefined) 4.92%
COc1ccc(-c2ccc(CN3C(CC(C)C)C(=O)N(Cc4cn(CC5CCCCC5)nn4)CCS3(=O)=O)cc2)cn1 (centres undefined) -8.24%
CC(C)(C)CC(=O)Nc1nc(C(N)Cc2ccc(C(F)(F)F)cc2)cs1 (centres undefined) -1.68%
Cc1ccc(-c2cc(C(=O)NC3CCN(Cc4ccccc4)CC3)c3ccccc3n2)cc1 -0.514%
CCOc1ccccc1NC(=O)Cn1nnc(C(=O)NCc2cccs2)c1N -0.11%
CCc1nc2c(OCc3ccccc3)cccn2c1N(C)C(=O)c1ccco1 0.312%
CCn1c(=O)c2cc(C(=O)Nc3cccc(C(C)=O)c3)sc2c2ccccc21 -5.57%
CCOP(=O)(OCC)C(Cc1ccccc1)N=C(c1ccccc1)c1ccccc1 (centres undefined) 0.52%
CCOC1=C2[C@@H](CN(S(=O)(=O)c3ccc(C)cc3)[C@H]2c2ccccc2F)[C@H]2C(=O)N(Cc3ccccc3)C(=O)[C@H]2C1 -5.97%
COc1ccc(CCNC(=O)COc2cc(C)cc3oc(=O)c(C)c(C)c23)cc1OC -6.73%
O=C1COc2ccc(C(=O)COC(=O)c3ccccc3Cl)cc2N1 -2.91%
CCOc1ccc(CCN2C(=O)C(=O)N([C@@H](CC(C)C)CN3CCC[C@H]3CN3C(=O)C(=O)NC[C@@H]3Cc3ccccc3)C[C@@H]2CC(C)C)cc1 -0.248%
Cc1c(C(=O)CN2CCOCC2)[nH]c2ccccc12 -5.08%
O=C(Cn1nc(C(F)(F)F)c2c1CCCC2)Nc1ccc(Cl)cc1 -1.07%
CCCNC(=O)C1(C)CCN(C(=O)c2cc(F)ccc2C)C1 (centres undefined) 0.883%
COc1cccc(C(=O)OCc2cc(=O)oc3c(C)c(C)ccc23)c1OC 2.05%
O=C(CCC1N=C2c3ccccc3N=C(SCc3ccccc3F)N2C1=O)NCCc1ccccc1 (centres undefined) 4.35%
Cc1cccc(CN2Cc3cccc4c3[C@H](C=CC4)CC2=S)c1 -3.52%
CCCn1c(=N)c(C(=O)NCc2ccccc2)cc2c(=O)n3cccc(C)c3nc21 4.76%
CN(C)c1ccc(/C=C/C=C/c2ccnc3ccccc23)cc1 1.11%
CCOC(=O)[C@]12CCC=C1N(Cc1ccccc1)C(=O)[C@H](CC(=O)N1CCCC1)C2 -2.23%
COC(=O)[C@@]12C[C@@H](CC(=O)NCCCCc3ccccc3)C(=O)N(CCc3ccc(OC)c(OC)c3)C1=CCC(C)(C)C2 -3.69%
Cc1ccc(Nc2nc(N3CCOCC3)nc(N3CCOCC3)n2)cc1Cl 1.71%
CCOC(=O)N1CCC(NC(=O)CCc2cn(C)c3ccccc23)CC1 -26.7%
Cc1ccc(-c2nc(=N)sn2Cc2ccccc2)cc1 -3.16%
COc1ccccc1CNC(=O)c1cc(-c2cc(Cl)ccc2C)n[nH]1 -0.552%
COc1ccc(NC(=O)C2Cc3c(-c4ccc(Cl)cc4)ccnc3O2)cc1 (centres undefined) -0.108%
CNC(=O)/C(=C\C=C\c1ccccc1)NC(=O)c1ccc([N+](=O)[O-])cc1 -4.83%
Nc1ccc(/C=C/c2ccnc3ccccc23)c([N+](=O)[O-])c1 0.526%
CCOC(=O)c1ccn(-c2nc(-c3ccco3)cc(C(F)(F)F)n2)n1 5.18%
CCCCCCC1(C)NC(c2ccc3c(c2)OCO3)=CC(c2ccccc2O)N1 (centres undefined) -6.14%
COc1ccc(CCn2c3c(c(=O)[nH]c2=S)CN(C(C)C)CN3)cc1OC -4.95%
COc1ccc(C2OC(CCc3ccccc3)Cc3[nH]c(=S)[nH]c(=O)c32)cc1 (centres undefined) 4.97%
COc1ccc(-c2ccc3[nH]c4c(c3c2)CCN2C[C@H]3[C@H](C)ON(C)[C@H]3C[C@@H]42)cc1 -10.6%
CC1(Oc2ccc(Cl)cc2)CCN(Cc2csc3ccccc23)C1 (centres undefined) -5.93%
CC(C)C(=O)Nc1ccc2c(c1)oc1ccccc12 -15.9%

Potency, active:
COC(=O)Cc1cc(=O)oc2c(C)c(O)ccc12 15.8 µM
Cc1nc2ccn(Cc3cccnc3)c(=O)c2cc1C(=O)N1CCN(c2ccccc2F)CC1 25.1 µM
Cc1ccc(C(=O)COc2cccc(NC(=O)c3ccco3)c2)cc1 15.8 µM
CCOC(=O)c1ccc(COC(=O)c2cc(=O)[nH]c3ccccc23)o1 15.8 µM
O=C(Nc1cccc(S(=O)(=O)N2CCOCC2)c1)C12CC3CC(CC(C3)C1)C2 31.6 µM
FC(F)(F)c1cccc(-c2cc3ccccc3nc2N2CCCC2)c1 31.6 µM
c1ccc(-n2nc3ccccc3n2)cc1 25.1 µM
COc1ccc(-c2csc(NC(=O)c3ccc(N4C(=O)CCC4=O)cc3)n2)cc1OC 14.1 µM
COc1ccc(-c2ccnc(SCC(=O)N3CCOCC3)n2)cc1 15.8 µM
CSc1ccc(-c2c(C#N)c(N)nc3c2c(C)nn3-c2ccccc2)cc1 22.4 µM
